# Screening data deposited in PubChem by National Center for Advancing Translational Sciences (NCATS).
# This is a sample that favours compounds with a hit; in the whole collection about 5.6% have one here.
# Six1-Eya2 inh: qHTS Assay for Inhibitors of the Six1/Eya2 Interaction; activity change, % (concentration not given with the values); Homeobox protein SIX1 (Homo sapiens) + Protein phosphatase EYA2 (Homo sapiens), …; hit rate 0.56% among 360,000; AlphaScreen GST-Six1/His-Eya2 binding, biochemical; stronger effect = lower value; in the data active = activity change below about -65%; inconclusive = mostly about -30% to -63%
#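 GST-Six1 + His-Eya2 (5X stock: 250/500 nM); Tris pH 8.0, 300 mM NaCl, 0.05% BSA, 0.02% Tween 20; GSH donor/Ni acceptor beads; 1 h 37 °C dark; AlphaScreen readout.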
# VP16 counter: VP16 counterscreen qHTS for inhibitors of ROR gamma transcriptional activity. Drosophila S2 Gal4-VP16 UAS-luciferase, luminescence, 20 h. Potency, µM (titrated, usually from 53.6 µM), for the others: at the highest dose activity, negative = inhibition, actives largely listed as inhibitors. hit rate 3.5% among 310,000. AID 2546, 2010;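 also: Gal4-VP16 expression switched on by copper sulfate through the metallothionein promoter; potency is read from the fitted curve at half-maximal effect; nearly all actives have a fitted effect of over 50% in size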
# PKM2 act: qHTS Assay for Activators of Human Muscle isoform 2 Pyruvate Kinase. hit rate 0.34% among 260,000. purified PKM2, Kinase-Glo ATP luminescence, activation; response scale: 0% is enzyme alone, no compound. Potency, µM (highest dose often 57.5 µM), for inactives: at the top dose activation, hits mostly activators. Pyruvate kinase PKM (Homo sapiens), P14618. AID 1631, 2009; also: potency is read from the fitted curve at half-maximal effect; nearly all actives have a fitted effect of over 55% in size
# Target sequence (P14618 whole entry, looked up, canonical isoform): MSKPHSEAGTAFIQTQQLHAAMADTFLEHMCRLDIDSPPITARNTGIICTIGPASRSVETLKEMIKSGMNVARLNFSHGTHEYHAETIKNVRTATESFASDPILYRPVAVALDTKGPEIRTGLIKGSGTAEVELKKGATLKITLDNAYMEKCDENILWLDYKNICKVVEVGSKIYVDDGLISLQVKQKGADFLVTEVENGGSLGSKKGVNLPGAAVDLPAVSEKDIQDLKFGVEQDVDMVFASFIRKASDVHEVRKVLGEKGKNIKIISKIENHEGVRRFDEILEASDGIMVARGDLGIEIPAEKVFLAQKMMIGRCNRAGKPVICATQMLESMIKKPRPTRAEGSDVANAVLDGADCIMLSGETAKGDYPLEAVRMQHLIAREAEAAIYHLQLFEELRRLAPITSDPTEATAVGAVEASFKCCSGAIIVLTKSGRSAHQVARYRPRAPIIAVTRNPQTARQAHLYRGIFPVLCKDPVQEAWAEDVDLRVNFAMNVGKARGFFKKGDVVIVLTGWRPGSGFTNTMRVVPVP
#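 hPK-M2, >95% pure; 0.1 mM ADP / 0.5 mM PEP final; imidazole pH7.2 buffer w/ 7 mM MgCl2, 50 mM KCl; 1 h RT; Kinase-Glo lum. Intermediate enzyme activity for dual inhibitor/activator qHTS.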
# CtBP-E1A blk: qHTS Assay for Inhibitors of the CtBP/E1A Interaction; hit rate 0.49% among 340,000; CtBP / adenovirus E1A interaction (AlphaScreen); activity change, % (no concentration beside the values); AlphaScreen GST-E1A/His-CtBP binding, 1536-well; stronger effect = lower value; in the data active = activity change below about -65%; inconclusive = mostly about -30% to -63%
#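 Steps: dispense buffer (Tris pH 8.0, NaCl 300 mM, TCEP 1 mM, BSA, Tween 20); add 5X protein mix (GST-E1A, His-CtBP, 125 nM each); pin 23 nL compound; 2 h at 37 °C, dark; add 5X beads (50 ug/mL); 1 h; read.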
# RORg inh: qHTS for inhibitors of ROR gamma transcriptional activity; Drosophila S2 Gal4-RORgamma UAS-luciferase reporter, 20 h; Nuclear receptor ROR-gamma (Mus musculus), P51450; Potency, µM (series often up to 53.6 µM), inactives show at the top dose activity change, negative = inhibition, usual class: inhibitors; AID 2551, 2010; hit rate 5.4% among 310,000; also: potency is read from the fitted curve at half-maximal effect; nearly all actives have a fitted effect of over 60% in size
#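 Using a luciferase readout, inhibitors were identified by reduced reporter activity in Drosophila cells coexpressing a copper-inducible Gal4–ROR gamma fusion and UAS-driven Photinus luciferase, incubated 20 hr after 700 uM copper sulfate.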
# Active calls of the source: *; u = inconclusive; x = no result given; [ ] = dose if it differs, or a comment. Unless noted, calls follow the shape of the dose curve; as a rule, active = well fitted curve in the direction sought with a large enough effect; inconclusive = small, poorly fitted or top-dose-only effect, or another doubt; inactive = no such curve, though single readings can be large; an effect the other way counts as inactive or inconclusive. % is scaled to controls: 0 for no effect and ±100 for the full control effect.
SMILES,Six1-Eya2 inh,VP16 counter,PKM2 act,CtBP-E1A blk,RORg inh
CCN(Cc1ccncc1)C(=O)c1ccccc1NS(=O)(=O)c1ccc(Br)cc1,4,u,0%,x,u
O=C(CSc1cccc2cccc(Cl)c12)NC1=NCCS1,-6,11µM*,1%,-3,10µM*
Cc1cccn2c(Nc3ccccc3)c(-c3ccccn3)nc12,-22,5µM*,1%,-23,3.2µM*
O=c1c2c(-c3ccccc3)csc2ncn1/N=C/c1cccc([N+](=O)[O-])c1O,u,-2%,2%,-72*,20µM*
COc1cccc(-c2cc3c(=O)n(-c4ccccc4)c(=S)[nH]c3s2)c1,-7,2.5µM*,26%,3,0.89µM*
Cc1ccccc1-n1c(-c2ccc(Br)o2)n[nH]c1=S,0,x,x,6,x
Cc1ccc(F)cc1-c1ccc(C(=O)N=C(N)N)o1,x,-2%,x,x,-43%
COC(=O)c1cccc(NC(=S)N2CCCCC2)c1,8,-22%,-4%,9,18%
O=C(Nc1nc2n(n1)C(c1ccc(Cl)cc1)CC(c1ccc(Cl)cc1)N2)c1ccco1 (stereo not drawn),-7,3.5µM*,2%,-4,3.2µM*
Cc1cccc(NC(=S)NNC(=O)COc2ccc(Cl)cc2Cl)c1,-12,2.8µM*,-14%,-13,4.5µM*
Cc1[nH]c2ccccc2c1C(Nc1nccs1)c1ccncc1 (stereo not drawn),0,12%,-3%,9,40%
Clc1nc(-c2ccccn2)nc2scc(-c3ccccc3)c12,-73*,-3%,-13%,-9,5%[10 µM]
S=C1SCN(CC2CC2)CN1CC1CC1,3,7.1µM*,-7%,7,7.9µM*
O=C(Nc1ccccc1C(=O)Nc1ccccc1C(=O)O)c1ccccc1,-81*,7%,x,-67*,-2%
CC(C)NC(=S)NC(=O)c1ccc(-c2ccccc2)cc1,-16,3.2µM*,4%,-19,2.5µM*
NC(=O)CSc1nnc(-c2cccs2)n1Cc1ccco1,-4,-12%,-6%,-1,22%
O=C(CCN1C(=O)/C(=C/c2ccccc2Cl)SC1=S)Nc1cccnc1,-12,u,x,x,35%
CCC(Oc1ccccc1)C(=O)NCCCN1CCOCC1 (stereo not drawn),2,2%,2%,6,-2%
Cc1cc(C)cc(Nc2c3c(nc4ncnn24)CCC3)c1,17,13µM*,-1%,26,u
Cc1ccc(-c2nc(CN(CC3CCC3)CC3CCCO3)c(C)o2)s1 (stereo not drawn),-11,17%,-1%,7,11µM*
O=C(NC(=O)N1CCCCC1)c1ccccc1,9,5%,1%,7,29%
O=C(c1ccc(S(=O)(=O)Nc2cccc(C(F)(F)F)c2)cc1)N1CCN(c2ccccc2O)CC1,1,x,x,6,x
COC(=O)/C=C/c1ccc2c(c1)OCO2,14,-2%,0%,-29,24%
Cn1nc(NC(=O)CC23CC4CC(CC(C4)C2)C3)c2c(F)cccc21,10,5%,-2%,0,-9%
N=C1SC(c2ccccc2)C(=O)N1c1ncc(Cc2ccccc2Cl)s1 (stereo not drawn),-16,1.3µM*,5%,2,1.4µM*
SMILES,Six1-Eya2 inh,VP16 counter,PKM2 act,CtBP-E1A blk,RORg inh
Cc1nc2cc(N3CCCCC3)c(NC(=O)c3ccncc3)cc2c(=O)n1Cc1ccc(Cl)cc1,x,-3%,3%,x,21%
Cc1ccc(NC(=O)COC(=O)C2=NNC(=O)CC2)c(Br)c1,0,x,x,-18,x
Cc1cccc(C)c1NC(=S)N1CCCN(Cc2ccc(F)cc2)C1,6,23%,-1%,1,14µM*
CS(=O)(=O)c1ncc(Cl)c(C(=O)Nc2ccc(N3CCOCC3)cc2)n1,-2,3.2µM*,-5%,8,3.2µM*
OCCC1CN(Cc2ccc3c(c2)CCO3)CCN1C1CCCC1 (stereo not drawn),2,-7%,6%,5,2%
O=C(c1[nH]c(C(F)(F)F)nc1-c1ccccc1)N1CCOCC1,8,x,x,4,x
COc1cc(CNn2cn[nH]c2=S)cc(Br)c1OCc1ccccc1F,u,-28%,-12%,-2,3.2µM*
Nc1ccn([C@@H]2O[C@H](CNCC3=CCOc4ccc(O)cc43)[C@@H](O)[C@H]2O)c(=O)n1,1,x,x,4,x
COc1ccc(S(=O)(=O)N2c3ccccc3OCC2C)cc1 (stereo not drawn),3,-5%,19%,13,u
Cc1cc(=O)n(Nc2ccccc2)c(O)c1C#N,-2,x,x,5,x
Cc1cc(C)cc(OCC(=O)NNC(=O)CN2C(=O)c3ccccc3C2=O)c1,5,u,-3%,10,0%
Cc1ccc(NC(=S)NCc2cccn2C)cc1,-13,u,-9%,-15,4µM*
O=S(=O)(c1ccc(F)cc1)N1CCC(n2cnc3ccccc32)CC1,1,-7%,x,-7,u
COc1c(C)cccc1C(=O)Nc1ccc(OCC(=O)N2CCOCC2)cc1C,3,u,-1%,-2,1.8µM*
CC1=NN(c2ccccc2)C(=O)C1C(=O)c1ccc(Cl)cc1 (stereo not drawn),2,u,-1%,25,11µM*
Cc1nn(-c2ccccc2)c(N2CCCC2)c1/C=N/NC(=O)c1cc(-c2ccccc2)nc2ccccc12,u,-19%,9%,-17,15%
O=C(Nc1ccc([N+](=O)[O-])cc1Cl)c1cccc([N+](=O)[O-])c1,2,x,x,5,x
CSCC[C@H](NC(=O)[C@H](CC(C)C)NC(=O)[C@@H]1CCCN1C(=O)[C@H](Cc1ccccc1)NC(=O)[C@H](Cc1ccccc1)NC(=O)[C@H](CCC(N)=O)NC(=O)[C@H](CCC(N)=O)NC(=O)[C@@H]1CCCN1C(=O)[C@H](CCCCN)NC(=O)[C@@H]1CCCN1C(=O)[C@@H](N)CCCN=C(N)N)C(N)=O,x,-8%,x,x,0%
CCC(=O)NC(=S)Nc1ccc(NC(=O)COc2ccc(Cl)c(C)c2)cc1,-4,-12%,1%,-10,4%[10 µM]
CN(c1ccccc1)S(=O)(=O)c1ccc(C(=O)Nc2nnc(-c3ccc(F)cc3)o2)cc1,4,1.6µM*,6%,-3,1µM*
CC1(C(=O)NS(=O)(=O)c2cccc(C#N)c2)CCN1C(=O)Cc1ccccc1 (stereo not drawn),4,x,x,2,x
COc1cc(CNCCc2ccc(F)cc2)ccc1OCc1ccc(Cl)nc1,-2,-25%,-3%,-2,2.2µM*
CCCCN(CC)Cc1ccc(CNC(=O)Nc2ccc(F)cc2)o1,-3,-1%,-11%,0,-5%
Cc1ccc(S(=O)(=O)NCCC2=CCCCC2)cc1C(N)=O,3,7.9µM*,-15%,1,u
CCCNC(=O)OC[C@@H]1O[C@H](CCO/N=C(\C)CCN2CCc3nc(CC)c(CC)cc3C2)C=C[C@@H]1Oc1ccc(OC)cc1,x,-1%[10 µM],x,x,-6%[10 µM]
O=C(N[C@@H]1CC[C@@H](CCn2cc(-c3ccccc3)nn2)O[C@@H]1CO)c1cnccn1,5,x,x,4,x
